Test in all cases: pooled miR-30 sensor sort-seq; sequence = guide strand
Settings in all cases: shRNA

In test [1] the target is CNGA4.
Test [2] concerns the target CNGB1.
Test [3] concerns the target CNN2.
In test [4] the target is CNOT1.
Further: reference of the scale not given here.

TACCAGTCAATAACTCGCCGCT: the sensor-assay potency score (higher = more potent) in test [1] was found to be 0.117.
TACATCAGGTTGGTCAGCGGGT: in test [2], the sensor-assay potency score (higher = more potent) is -0.543.
Turning to TTGATGTTGGCTGTGCGGCGGT, in test [1], the sensor-assay potency score (higher = more potent) was -0.481.
Turning to TAACCGTGCTGCAAGTCGGGGA, in test [1], the sensor-assay potency score (higher = more potent) is -0.253.
With TTGTCCGTAATGATGTCCCCGC, the sensor-assay potency score (higher = more potent) in test [2] was -0.775.
In turn, TGCGGTAGTAGGTCTGTCCGGC yielded a sensor-assay potency score (higher = more potent) in test [2] of 0.228.
As to ATACCAGTCAATAACTCGCCGC, in test [1], the sensor-assay potency score (higher = more potent) is -0.942.
In turn, TTTCTTTTGTGAATACTTCCTG showed a sensor-assay potency score (higher = more potent) in test [3] of 0.659.
TAGTAGGTCTGTCCGGCGGTGG came in with a sensor-assay potency score (higher = more potent) in test [2] of -0.909.
For the sequence TTTGAACTTGCAGCAGAGCATG, in test [2], the sensor-assay potency score (higher = more potent) is -1.2.
TCGCATGTCCTTTTTGTCCGTA had a sensor-assay potency score (higher = more potent) in test [2] of -0.378.
Consider TTGGTATCATAGATGTGCCGCC, for which the sensor-assay potency score (higher = more potent) in test [3] was -0.285.
In the case of TTCACCGTGCTGTCCATGCAGC, the sensor-assay potency score (higher = more potent) in test [2] is -0.762.
Take TTGTCGGTTCCCAGCTTGGTAT: the sensor-assay potency score (higher = more potent) in test [3] was -1.75.
On the same count and under the same terms, for TTGCGTTTGGTCCACAGTCGTA the value was -1.13; for TTCTTTTGTGAATACTTCCTGA, -0.256.
On the same count and under the same terms, the result for TAGCACTCTCTCCACTGTCCTT reads -0.91.
As for TAGAGATGCCTTCTCGTGCCGT, the sensor-assay potency score (higher = more potent) in test [3] is -0.0875.
Take TCATAGAGATGCCTTCTCGTGC: the sensor-assay potency score (higher = more potent) in test [3] was -0.57.
In test [2], TTCTCTTCTTCATAAGCTGGAA had a sensor-assay potency score (higher = more potent) of -0.514.
The sequence TCTGTTGGTCTGAAGGTCCTAG registered a sensor-assay potency score (higher = more potent) in test [3] of 0.303.
For TAAGCTGGAACCACCTCTGTAC, the sensor-assay potency score (higher = more potent) in test [2] is 0.05.
On to TTCCTTTAGCTCTTCAACCTTT, for which, in test [4], the sensor-assay potency score (higher = more potent) is -0.326.
For the sequence TTGGACAGGTTTTCTAGCTGGT, the sensor-assay potency score (higher = more potent) in test [3] worked out at 0.325.
In test [4], TACAGTTAAATACTTCTCGTTC showed a sensor-assay potency score (higher = more potent) of -0.0593.
In test [3], TAAGATAGTTCCATCCTTCAGG showed a sensor-assay potency score (higher = more potent) of -0.219.
Same read-out and setting: for TTGGGGTCATATATCTGCCGGC the value was -0.73.
In test [3], TGTAGCTTGTTCATGAGTGTGC gave a sensor-assay potency score (higher = more potent) of 0.544.
TGGCTGGCACACTTGTTCGTGC: the sensor-assay potency score (higher = more potent) in test [3] is -1.46.
On to TAACTTTAAGTCATGCTCCTGA, for which the sensor-assay potency score (higher = more potent) in test [4] amounted to 0.328.
In test [2], TTGACGTCTTGCGAGCTCTTGG registered a sensor-assay potency score (higher = more potent) of -0.581.
In the case of TCATATTTGGACAGGAGCCGGT, the sensor-assay potency score (higher = more potent) in test [3] was -0.85.
Take TGTCACACTTGTCGGTTCCCAG: the sensor-assay potency score (higher = more potent) in test [3] is -0.793.
On to TTGATGAAGTTGGACAGGTTTT, for which the sensor-assay potency score (higher = more potent) in test [3] was -0.865.
TTGACTGGCAGCACTGAACGGG showed a sensor-assay potency score (higher = more potent) in test [3] of -0.107.
Regarding ATGAGTGTGCATAAGATAGTTC, the sensor-assay potency score (higher = more potent) in test [3] is -0.603.

Source of the values: the OligoGym collection.
